Measurements from PubChem BioAssay AID1159580 (chemical genetic matrix, 2015).
Values joined by “and” are separate entries in the source; they are usually repeats but may differ in a detail not shown here. Identical values can stand only once. Out of some 5,500 compounds screened, about 2,000 (36%) were called active. Roughly 18% stayed inconclusive and do not appear here. No stated cut-off is given here; in the data, active means normalized growth mostly below about 0.91 (no sharp cut-off); inconclusive means no clear call, values can overlap the other calls; inactive means mostly above about 0.92. This is one part of the list.

Assay: chemical genetic growth profiling, strain panel (AID 1159580);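 further: tested at 20 µM; growth read once vehicle control cultures reached saturation at 30 °C; 1 = growth at the plate median or of vehicle wells; lower values mean less growth of the strain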
Conditions: S. cerevisiae deletion strains, growth OD

Measured: normalized growth

NC(=O)c1cc[n+](CC2=C(C(=O)O)N3C(=O)C(NC(=O)C(c4ccccc4)S(=O)(=O)[O-])C3SC2)cc1 (centres undefined)
inactive: locus YAL013W, strain DEP1, active compounds read low 0.983 | locus YAL021C, strain ccr4, active compounds read low 1.01 | locus YAL026C, strain drs2, active compounds read low 0.997 | locus YAL030W, strain snc1, active compounds read low 1.01 | locus YBL061C, strain skt5, active compounds read low 0.994 | locus YBR009C, strain hhf1, active compounds read low 1.02 | locus YBR021W, strain FUR4, active compounds read low 0.97 | locus YBR023C, strain chs3, active compounds read low 0.997 | locus YBR171W, strain sec66, active compounds read low 1 | locus YBR229C, strain ROT2, active compounds read low 0.989 | locus YBR231C, strain swc5, active compounds read low 1 | locus YBR279W, strain paf1, active compounds read low 0.993 | locus YCL011C, strain gbp2, active compounds read low 1.02 | locus YCL016C, strain dcc1, active compounds read low 1.01 | locus YCL029C, strain bik1, active compounds read low 0.992 | locus YCL069W, strain vba3, active compounds read low 1.02 | locus YCR088W, strain abp1, active compounds read low 0.987 | locus YDL005C, strain med2, active compounds read low 0.998 | locus YDL035C, strain GPR1, active compounds read low 0.989 | locus YDL040C, strain nat1, active compounds read low 1 | locus YDL074C, strain BRE1, active compounds read low 1.02 | locus YDL101C, strain DUN1, active compounds read low 0.994 | locus YDL134C, strain PPH21, active compounds read low 0.973 | locus YDL185W, strain tfp1, active compounds read low 0.995 | locus YDL192W, strain arf1, active compounds read low 0.984 | locus YDR001C, strain nth1, active compounds read low 0.99 | locus YDR069C, strain doa4, active compounds read low 0.98 | locus YDR101C, strain arx1, active compounds read low 1 | locus YDR137W, strain rgp1, active compounds read low 1.02 | locus YDR150W, strain NUM1, active compounds read low 0.988 | locus YDR159W, strain sac3, active compounds read low 0.997 | locus YDR162C, strain NBP2, active compounds read low 0.981 | locus YDR195W, strain ref2 0.988 | locus YDR297W, strain sur2, active compounds read low 1 | locus YDR318W, strain mcm21, active compounds read low 0.986 | locus YDR334W, strain swr1, active compounds read low 0.994 | locus YDR335W, strain msn5, active compounds read low 0.984 | locus YDR388W, active compounds read low 0.992 | locus YDR392W, strain spt3, active compounds read low 1.04 | locus YDR502C, strain sam2, active compounds read low 0.987 | locus YEL003W, strain gim4, active compounds read low 0.985 | locus YEL037C, strain rad23, active compounds read low 0.999 | locus YEL061C, strain CIN8 (second series), active compounds read low 0.99 | locus YEL061C, strain CIN8, active compounds read low 0.994 | locus YER015W, strain faa2, active compounds read low 1.02 | locus YER016W, strain bim1, active compounds read low 0.99 | locus YER110C, active compounds read low 0.986 | locus YER111C, strain swi4, active compounds read low 0.995 | locus YER155C, strain BEM2 (second series), active compounds read low 0.986 | locus YER155C, strain BEM2, active compounds read low 0.978 | locus YER167W, strain BCK2, active compounds read low 0.98 | locus YFR010W, strain ubp6, active compounds read low 0.974 | locus YGL078C, strain dbp3, active compounds read low 0.988 | locus YGL086W, strain mad1, active compounds read low 0.978 | locus YGL167C, strain pmr1, active compounds read low 0.984 | locus YGL173C, strain kem1, active compounds read low 1.01 | locus YGL227W, strain vid30, active compounds read low 1.01 | locus YGL240W, strain doc1, active compounds read low 0.997 | locus YGL248W, strain PDE1, active compounds read low 0.976 | locus YGL253W, strain hxk2, active compounds read low 0.992 | locus YGR078C, strain PAC10, active compounds read low 1.01 | locus YGR135W, strain pre9, active compounds read low 0.957 | locus YGR229C, strain SMI1, active compounds read low 0.958 | locus YGR252W, strain gcn5, active compounds read low 0.937 | locus YHR013C, strain ard1, active compounds read low 1 | locus YHR027C, strain rpn1, active compounds read low 1.01 | locus YHR030C, strain SLT2, active compounds read low 0.986 and 1.08 | locus YHR079C, strain IRE1 (second series), active compounds read low 0.996 | locus YHR079C, strain IRE1, active compounds read low 1.11 | locus YHR094C, strain hxt1, active compounds read low 0.984 | locus YHR129C, strain ARP1, active compounds read low 0.988 | locus YHR142W, strain chs7, active compounds read low 0.993 | locus YHR200W, strain rpn10, active compounds read low 0.986 | locus YIL066C, strain RNR3, active compounds read low 0.995 | locus YIL073C, strain SPO22, active compounds read low 0.96 | locus YIL125W, strain kgd1, active compounds read low 0.992 | locus YIR030C, strain dcg1, active compounds read low 0.99 | locus YJL092W, strain hpr5, active compounds read low 0.995 | locus YJL095W, strain BCK1 (second series), active compounds read low 0.99 | locus YJL095W, strain BCK1, active compounds read low 1.02 and 1.05 | locus YJL115W, strain asf1, active compounds read low 0.988 | locus YJL129C, strain trk1, active compounds read low 0.962 | locus YJL134W, strain LCB3, active compounds read low 0.985 | locus YJL154C, strain vps35, active compounds read low 0.998 | locus YJL164C, strain tpk1, active compounds read low 1.02 | locus YJL166W, strain qcr8, active compounds read low 1 | locus YJL168C, strain set2, active compounds read low 0.998 | locus YJL187C, strain SWE1 (second series), active compounds read low 1.01 | locus YJR043C, strain POL32, active compounds read low 0.993
